# In the OligoGym collection:
# Target: ACSL3
# Assay: pooled miR-30 sensor sort-seq; sequence = guide strand
# Settings: shRNA
# Further: reference of the scale not given here.
row,Sequence,sensor-assay potency score (higher = more potent)
1,TTTAGCTTCATGGTAGATGGTT,0.468
2,TTGTAGTCCCACACTTCGGAAA,-1.33
3,TTTTCTTGTCTTGACTCGGAGA,-0.78
4,TTTGATTTCACAGCAAACTAAT,-0.867
5,TTTTGCTTCATTTTTGTAGTAC,0.298
6,TATTGTAGTCCCACACTTCGGA,0.568
7,TTTCACAGCAAACTAATGGTGC,-0.648
8,TAATTTTTGAAGACTGATCTGC,0.522

# Target: ACSM2A
# Assay: as above
# Settings: shRNA
row,Sequence,sensor-assay potency score (higher = more potent)
1,TTGTCTCGAAGCTTGGCTCGTT,0.119
2,TCATGGGACAGGAACTGCGAGG,-1.14
3,ATGATCTGTACATCATAACAGG,-1.32

# Target: ACSM2B
# Assay: as above
# Settings: shRNA
row,Sequence,sensor-assay potency score (higher = more potent)
1,TAACCTGTACATCATAACAGGA,-0.501
2,TATCTTTCTTGGGTACTTGTAT,-0.285
3,TCCTGCTGTAGCAACATCCGGT,-0.567
4,TTGGGTACTTGTATGGGGCTGT,0.442
5,TTGGTTCGTTGAATTTTCCCTG,0.266
6,TTTCATTGTCTTGGAAACCATG,-1.14
7,TTGATTTTCATTGTCTTGGAAA,-0.899
8,TGACTTCACATGCTGCTGCAGC,-0.423
9,TTAATGTAGAGAGTGCGGCTGG,0.202
10,TTTCTCAGACACCAGTAGCTTA,-0.818
11,TTGGCTGCTGTCTTGTCGGGAT,-0.364
12,TAAACTGGAAATACCCATCTTC,0.528
13,ATAACCTGTACATCATAACAGG,-1.03
14,TTAATGATATCATCTGCCCGTC,-0.544
15,TTGTCTCGAAGTTTGGTTCGTT,0.313

# Target: ACSM5
# Assay: as above
# Settings: shRNA
row,Sequence,sensor-assay potency score (higher = more potent)
1,TTGATCTCTGCTCCTGTGCCAT,-0.903
2,TTGATCACATCGTCGTTTCTTC,0.51
3,TGACTTCGCAATTTACTCCTTT,-0.271
4,TACTCCTTTGGATCTTTCCAGA,-1.3
5,TTGAAGAAACAGAAGGGCCGAG,-0.0546
6,ATAACTTTGGCATCAACTCGGG,-0.475
7,TACAGCTCCACACCAGTCTGGT,-0.482
8,TCCACTTGATCTCTGCTCCTGT,-0.0695
9,TAACTTTGGCATCAACTCGGGG,-0.74
10,AGAATTGATCACATCGTCGTTT,-0.999
11,TTGAAGAATTGATCACATCGTC,0.691
12,TTTGACATCTTTAGGGTCGAAG,-1.09
